Eleven compounds from PubChem BioAssay (NCATS) can be followed below.

Inconclusive results are not listed. Values without a mark were called inactive. Active and inactive are the calls of the source. The call rests on the fitted dose curve; in most records, active means well fitted curve in the direction sought with a large enough effect; inconclusive means small, poorly fitted or top-dose-only effect, or another doubt; inactive means no such curve, though single readings can be large; an effect the other way counts as inactive or inconclusive.

Assay [1] addresses ATP-dependent 6-phosphofructokinase (Trypanosoma brucei brucei) (UniProt O15648). The assay can be described thus: qHTS Assay to Find Inhibitors of T. brucei phosphofructokinase: hit validation (AID 492961).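 Further: luminescence reports ADP formed as PFK phosphorylates fructose-6-phosphate with ATP; on the % scale 0 is the no-effect control and ±100 the full control effect.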 In outline:
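ADP-Glo luminescence read-out of ADP formed by 1.25 nM PFK from 0.1 mM ATP and 0.5 mM F6P (TEA pH 8.0, 45 min, RT). Compounds titrated; activity normalized to no-enzyme and full-enzyme controls.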
On the technique in general: In qHTS, concentration-response curves come from the screen itself.

The target of assay [2] is Luciferin 4-monooxygenase (Photinus pyralis) (UniProt P08659). The assay can be described thus: Biochemical firefly luciferase enzyme assay for NPC (AID 624030).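 Further: purified P. pyralis luciferase at 10 nM with luciferin and ATP substrate; 0% = DMSO and -100% = full luciferase inhibition by PTC124 control; nearly all actives have a fitted effect of over 70% in size.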 The method in brief:
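Direct inhibition of firefly luciferase enzyme (10 nM final, 50 mM Tris Acetate) assessed by luminescence within 5 minutes. Percent activity scaled between DMSO and PTC124 positive control, with concentration-effect curves classified by fit quality and response.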

The nature of assay [3]: qHTS profiling for inhibitors of Plasmodium falciparum proliferation (AID 504749). Further: potency means the concentration at half of the fitted maximal effect.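 On activity, negative = inhibition: 0% = DMSO vehicle and full inhibition = artemisinin control.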 On all read-outs here: nearly all actives have a fitted effect of over 60% in size. The following applies: P. falciparum in erythrocytes, SYBR Green DNA, 72 h; for activity, negative = inhibition: at 28.7 µM (top of the series). The method in brief: (§1)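 Infected RBCs, 0.3% parasitemia/2.5% Hct final; cpd 72 h, 37 C, 5% CO2; lysis buffer with saponin/triton/SYBR Green I, o/n RT dark; FI 485/535; norm. to artemisinin (0.29 uM) and DMSO.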

The test system of the next assay is ATS189. The assay is described as above. The following applies: P. falciparum in erythrocytes, SYBR Green DNA, 72 h; series mostly up to 28.7 µM. The method in brief:
as §1

In the next assay the test system is C2A. The assay is described as above. Conditions: P. falciparum in erythrocytes, SYBR Green DNA, 72 h; series mostly up to 28.7 µM. The method in brief:
as §1

The subject of another assay is CP191. The description is as above. Conditions: P. falciparum in erythrocytes, SYBR Green DNA, 72 h; series mostly up to 28.7 µM. In outline: as §1
Another assay has as its system CP192. Described as above. The following applies: P. falciparum in erythrocytes, SYBR Green DNA, 72 h; series mostly up to 28.7 µM. In outline: as §1
For the next assay, the system named is CP201. Described as above. The following applies: P. falciparum in erythrocytes, SYBR Green DNA, 72 h; series mostly up to 28.7 µM. The method in brief:
as §1

The test system of another assay is CP237. The description is as above. The following applies: P. falciparum in erythrocytes, SYBR Green DNA, 72 h; series mostly up to 28.7 µM. In outline:
as §1

The subject of a further assay is CP238. The description is as above. The following applies: P. falciparum in erythrocytes, SYBR Green DNA, 72 h; series mostly up to 28.7 µM. In outline:
as §1

The test system of the next assay is CP268. Described as above. Conditions: P. falciparum in erythrocytes, SYBR Green DNA, 72 h; series mostly up to 28.7 µM. In outline:
as §1

In the next assay the test system is CP269. The assay is described as above. The following applies: P. falciparum in erythrocytes, SYBR Green DNA, 72 h; series mostly up to 28.7 µM. The method in brief:
as §1

The test system of a further assay is CP286. Described as above. The following applies: P. falciparum in erythrocytes, SYBR Green DNA, 72 h; series mostly up to 28.7 µM. In outline: as §1
The subject of the next assay is CP325. The description is as above. The following applies: P. falciparum in erythrocytes, SYBR Green DNA, 72 h; series mostly up to 28.7 µM. The method in brief: as §1
The next assay has as its system CP329. The assay is described as above. The following applies: P. falciparum in erythrocytes, SYBR Green DNA, 72 h; series mostly up to 28.7 µM. In outline:
as §1

The subject of the next assay is FAB9. The description is as above. Conditions: P. falciparum in erythrocytes, SYBR Green DNA, 72 h; series mostly up to 28.7 µM. The method in brief:
as §1

The subject of a further assay is JCK. The assay is described as above. Conditions: P. falciparum in erythrocytes, SYBR Green DNA, 72 h; series mostly up to 28.7 µM. The method in brief:
as §1

The test system of another assay is PC49. The assay is described as above. The following applies: P. falciparum in erythrocytes, SYBR Green DNA, 72 h; series mostly up to 28.7 µM. The method in brief:
as §1

In assay [4] the target is Ubiquitin carboxyl-terminal hydrolase 1 (Homo sapiens) (UniProt O94782). The assay can be described thus: Inhibitors of USP1/UAF1: Pilot qHTS (AID 504865).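 Further: rhodamine fluorescence freed from ubiquitin-rhodamine substrate followed over time; top concentration of the series differs between compounds; on the % scale 0 is the no-effect control and ±100 the full control effect; nearly all actives have a fitted effect of over 35% in size.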 The method in brief: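 USP1/UAF1 complex (1nM) preincubated with compound 15 min at room temperature, then Ub-Rho substrate (150nM final) added. Fluorescence read kinetically at 480/540 nm, 6 reads every 60 seconds. Buffer: 50mM HEPES pH 7.8, 0.5mM EDTA, 0.1 mg/ml BSA, 1mM TCEP, 0.01% Tween-20.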
Ubiquitin carboxyl-terminal hydrolase 1 (Homo sapiens), sequence (O94782 whole entry, looked up): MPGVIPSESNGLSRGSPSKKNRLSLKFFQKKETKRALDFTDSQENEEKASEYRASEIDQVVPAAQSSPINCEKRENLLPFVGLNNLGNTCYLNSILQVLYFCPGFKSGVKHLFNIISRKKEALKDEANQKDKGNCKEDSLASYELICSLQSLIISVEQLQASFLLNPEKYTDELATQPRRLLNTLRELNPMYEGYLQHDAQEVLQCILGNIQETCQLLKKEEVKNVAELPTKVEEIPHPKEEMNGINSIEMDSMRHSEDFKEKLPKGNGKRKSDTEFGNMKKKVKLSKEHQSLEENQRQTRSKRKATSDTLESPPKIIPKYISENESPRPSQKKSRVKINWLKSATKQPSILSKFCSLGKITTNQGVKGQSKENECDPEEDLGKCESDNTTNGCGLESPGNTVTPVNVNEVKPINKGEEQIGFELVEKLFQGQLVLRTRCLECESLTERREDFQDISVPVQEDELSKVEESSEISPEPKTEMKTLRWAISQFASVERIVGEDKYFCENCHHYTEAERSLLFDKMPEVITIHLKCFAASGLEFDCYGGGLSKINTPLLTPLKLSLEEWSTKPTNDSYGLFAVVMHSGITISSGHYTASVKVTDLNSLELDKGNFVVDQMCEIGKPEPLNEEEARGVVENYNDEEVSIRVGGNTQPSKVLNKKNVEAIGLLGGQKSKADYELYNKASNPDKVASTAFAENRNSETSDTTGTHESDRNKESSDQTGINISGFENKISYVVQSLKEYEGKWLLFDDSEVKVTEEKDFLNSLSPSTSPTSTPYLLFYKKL

A further assay concerns CP215. The assay can be described thus: qHTS profiling for inhibitors of Plasmodium falciparum proliferation (AID 504749). Further: nearly all actives have a fitted effect of over 60% in size. Further: potency means the concentration at half of the fitted maximal effect.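 On activity, negative = inhibition: 0% = DMSO vehicle and full inhibition = artemisinin control.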 Conditions: P. falciparum in erythrocytes, SYBR Green DNA, 72 h; series mostly up to 28.7 µM. In outline: as §1

ATP-dependent 6-phosphofructokinase (Trypanosoma brucei brucei), sequence (O15648 whole entry, looked up): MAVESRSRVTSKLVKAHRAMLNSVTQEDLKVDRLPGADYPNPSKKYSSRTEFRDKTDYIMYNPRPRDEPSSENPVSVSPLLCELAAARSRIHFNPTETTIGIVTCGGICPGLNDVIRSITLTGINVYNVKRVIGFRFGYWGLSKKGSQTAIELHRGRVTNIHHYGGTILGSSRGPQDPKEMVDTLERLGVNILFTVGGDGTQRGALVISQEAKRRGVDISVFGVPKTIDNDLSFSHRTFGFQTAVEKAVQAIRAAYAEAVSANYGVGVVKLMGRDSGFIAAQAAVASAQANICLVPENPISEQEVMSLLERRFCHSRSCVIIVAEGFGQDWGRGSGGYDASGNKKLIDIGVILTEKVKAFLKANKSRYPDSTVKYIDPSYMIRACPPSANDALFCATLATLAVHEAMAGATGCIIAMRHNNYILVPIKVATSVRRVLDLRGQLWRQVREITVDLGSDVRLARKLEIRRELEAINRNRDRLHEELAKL
Luciferin 4-monooxygenase (Photinus pyralis), sequence (P08659 whole entry, looked up): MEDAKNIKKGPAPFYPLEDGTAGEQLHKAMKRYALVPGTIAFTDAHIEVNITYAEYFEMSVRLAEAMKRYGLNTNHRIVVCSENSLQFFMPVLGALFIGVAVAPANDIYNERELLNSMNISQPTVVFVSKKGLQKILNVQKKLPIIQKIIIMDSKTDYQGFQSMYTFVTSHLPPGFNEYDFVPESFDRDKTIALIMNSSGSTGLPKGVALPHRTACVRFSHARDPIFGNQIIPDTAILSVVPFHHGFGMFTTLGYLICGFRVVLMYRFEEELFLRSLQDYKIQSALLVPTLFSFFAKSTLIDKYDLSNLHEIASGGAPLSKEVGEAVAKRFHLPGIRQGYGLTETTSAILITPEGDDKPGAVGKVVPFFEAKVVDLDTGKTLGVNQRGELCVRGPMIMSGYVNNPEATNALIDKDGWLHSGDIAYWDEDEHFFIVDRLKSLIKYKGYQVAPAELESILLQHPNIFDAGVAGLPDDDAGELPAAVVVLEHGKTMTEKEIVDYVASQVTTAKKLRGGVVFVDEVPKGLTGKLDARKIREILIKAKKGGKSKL

Take `C#CCN1CC(=O)N(COC(=O)[C@@H]2[C@@H](C=C(C)C)C2(C)C)C1=O`: the compound was classed as inactive in assay [1]. Further, the Potency result (in assay [2]; with ATS189; in the assay on C2A; with CP191; in the assay on CP192; in the assay on CP201) was “inactive” each time. Further, the Potency entry with CP237, in the assay with CP238, in the assay on CP268, in the assay with CP269, in the assay with CP286 and in the assay with CP325 was “inactive” throughout. Moreover, the Potency entry in the assay with CP329, in the assay with FAB9, in the assay on JCK and in the assay with PC49 was “inactive” each time. Also, the activity, negative = inhibition is 4.89% in assay [3] (parasite line A) and 10.9% in assay [3] (parasite line B).

Consider `CCN(CC)C(=O)N[C@@H]1C=C2c3cccc4[nH]cc(c34)C[C@H]2N(C)C1`, for which, in assay [1], the compound was classed as inactive. Besides, the Potency result (in assay [4]; in assay [2]; with CP192; in the assay on CP201; in the assay with CP215; in the assay with CP325) was “inactive” each time. For the same compound, the Potency entry in the assay with FAB9 and in the assay on PC49 was “inactive” in each case. Also, the activity, negative = inhibition in [3] (parasite line A) is -22.6%.

Take `NC(Cc1ccc(Oc2cc(I)c(O)c(I)c2)c(I)c1)C(=O)O` (centres undefined): the figures for the activity, negative = inhibition in assay [3] (parasite line A) and in assay [3] (parasite line B) were 8.09% and -0.518%, respectively. For the same compound, the Potency result in the assay with ATS189, in the assay with C2A, with CP191, in the assay on CP192, with CP201 and in the assay on CP215 was “inactive” throughout. Besides, the Potency entry in the assay on CP237, in the assay on CP238, with CP268, in the assay on CP269, in the assay with CP286 and in the assay on CP325 was “inactive” each time. The Potency entry in the assay with CP329, with FAB9, in the assay on JCK and in the assay on PC49 was “inactive” in each case.

With `CC(C)CCC(=O)OC1CCC2C3CCC4=CC(=O)CC[C@]4(C)C3CC[C@]12C` (some centres undefined), the Potency result (in assay [2]; with CP192; in the assay with CP201; in the assay on CP215; in the assay with CP268; in the assay on CP269) was “inactive” each time. For the same compound, the Potency result in the assay with CP325, with CP329, with FAB9, in the assay with JCK and in the assay on PC49 was “inactive” in each case. For the same compound, the Potency in assay [3] (parasite line A) was 10 µM (active); in the assay with ATS189, 8.91 µM (active); in the assay with CP191, 6.31 µM (active); in the assay on CP237, 11.2 µM (active); with CP286, 4.47 µM (active).

Take `O=C1CC2OCC=C3CN4CCC56c7ccccc7N1C5[C@H]2[C@H]3C[C@H]46` (some centres undefined) (tested in a mixture with another compound): the result in assay [1] was inactive. Further, the Potency result (in assay [4]; with ATS189; in the assay with C2A; in the assay with CP191; in the assay with CP192; in the assay on CP201) was “inactive” each time. In addition, the Potency result in the assay with CP237, with CP238, in the assay on CP268, in the assay with CP269, in the assay on CP325 and in the assay with CP329 was “inactive” each time. In the assay on JCK, the Potency result is “inactive”.

On to `C=CC[C@]1(O)CCC2C3CCC4=CCCCC4C3CCC21C` (some centres undefined), for which the outcome in [1] was inactive. Also, the Potency entry (in [2]; in the assay with ATS189; with C2A; in the assay with CP191; with CP192; with CP201) was “inactive” throughout. Besides, the Potency entry in the assay with CP215, with CP237, in the assay on CP238, with CP268, with CP269 and with CP286 was “inactive” in each case. Also, the Potency result in the assay on CP325, in the assay with CP329, with FAB9, in the assay with JCK and in the assay on PC49 was “inactive” throughout. For the same compound, the values for the activity, negative = inhibition in assay [3] (parasite line A) and in assay [3] (parasite line B) were -16.3% and -3.62%, respectively.

Regarding `CCC(=O)OC1(c2ccccc2)CCN(C)CC1C` (centres undefined), the Potency result (in [4]; in assay [2]; in the assay with C2A; in the assay on CP191; in the assay on CP192; in the assay on CP201) was “inactive” in each case. For the same compound, the Potency entry in the assay with CP215, in the assay with CP268, in the assay with CP269, with FAB9 and in the assay with JCK was “inactive” throughout. For the same compound, the activity, negative = inhibition is -1.38% in [3] (parasite line A) and 2.19% in assay [3] (parasite line B). Further, the results for the Potency in the assay on CP237 and in the assay on CP286 were 3.98 µM (active) and 12.6 µM (active), respectively.

In the case of `CC12CCC3C4CCC(=O)C(O)=C4CCC3C1CCC2OC(=O)CCC1CCCC1` (centres undefined), the call in [1] was inactive. Further, the Potency result (in [2]; in the assay with ATS189; in the assay with C2A; in the assay on CP191; in the assay with CP192; in the assay on CP201) was “inactive” each time. Further, the Potency entry in the assay with CP215, in the assay with CP237, in the assay on CP238, in the assay on CP268, with CP269 and in the assay with CP286 was “inactive” throughout. Besides, the Potency entry with CP325, in the assay on CP329, with FAB9, in the assay on JCK and with PC49 was “inactive” in each case. Further, the activity, negative = inhibition was -6.44% in assay [3] (parasite line A) and -4.5% in assay [3] (parasite line B).

As to `CN(C)C1C(=O)C(C(N)=O)C(=O)C2(O)C(=O)C3C(=O)c4c(O)cccc4C(C)(O)C3C(O)C12` (centres undefined), the compound was called inactive in [1]. Besides, the Potency result (in assay [2]; in the assay on ATS189; with C2A; in the assay on CP191; in the assay with CP192; with CP201) was “inactive” in each case. The Potency entry with CP215, in the assay on CP238, with CP329, with FAB9, with JCK and with PC49 was “inactive” each time.

As for `CCCC(C)C1(CC)C(=O)NC(=S)NC1=O` (centres undefined), the result in [1] was inactive. In addition, the Potency entry (in assay [2]; in the assay on ATS189; in the assay with C2A; in the assay with CP191; in the assay on CP201; with CP215) was “inactive” throughout. Also, the Potency entry in the assay with CP237, with CP238, in the assay with CP268, in the assay with CP269, with CP286 and with CP325 was “inactive” in each case. For the same compound, the Potency result with CP329, with FAB9, in the assay on JCK and with PC49 was “inactive” each time. The activity, negative = inhibition is 0.271% in assay [3] (parasite line A) and 18% in [3] (parasite line B).

For `C#C[C@]1(O)CC[C@H]2[C@@H]3CCC4=CC(=O)CCC4(C)[C@H]3CCC21C` (some centres undefined), in assay [1], the outcome was inactive. Moreover, the Potency result (in assay [2]; in the assay with ATS189; in the assay on C2A; in the assay with CP191; with CP192; in the assay on CP201) was “inactive” throughout. In addition, the Potency result with CP215, in the assay on CP237, in the assay with CP238, with CP268, with CP269 and with CP286 was “inactive” throughout. Further, the Potency result with CP325, in the assay on CP329, in the assay with FAB9, in the assay with JCK and with PC49 was “inactive” in each case. The results for the activity, negative = inhibition in assay [3] (parasite line A) and in [3] (parasite line B) were -6.98% and 2.88%, respectively.
